# Reference: the antibiotic and cytotoxicity screens of Wong et al. (2023)
# Among all 39,000 compounds or so, about 500 (1.3%) were called active. The sample holds actives, similar compounds and a random draw of the others, so the mix is not that of the screen.
# Tested on: S. aureus RN4220
# Assay: growth inhibition call (relative growth <= 0.2)
# Settings: 50 µM
row,SMILES,growth inhibition call
1,N[C@H]1CCN(c2nc3c(cc2F)c(=O)c(C(=O)O)cn3-c2ccc(F)cc2F)C1,active
2,C[C@@H]1CN([C@H](C)CO)C(=O)Cc2cc(NC(=O)CCC(F)(F)F)ccc2O[C@H]1CN(C)S(=O)(=O)c1cn(C)cn1,inactive
3,O=C(Nc1ccc(C(F)(F)F)cc1)Nc1cccc(Cl)c1,inactive
4,C[C@@H]1CCCCO[C@@H](CN(C)C(=O)NC2CCCCC2)[C@H](C)CN([C@H](C)CO)C(=O)c2cc(NS(=O)(=O)c3cccs3)ccc2O1,inactive
5,O=C(C[C@H]1CC[C@H]2[C@@H](COC[C@H](O)CN2C(=O)Nc2ccc(C(F)(F)F)cc2)O1)NCc1ccncn1,inactive
6,Cc1noc(C)c1S(=O)(=O)N(C)C[C@H]1OCCCC[C@@H](C)Oc2ccc(NC(=O)Nc3ccc(F)cc3)cc2C(=O)N([C@@H](C)CO)C[C@@H]1C,inactive
7,CC1(C(=O)O)CCC2(C)CCC3(C)C(=CC(=O)C4C5(C)CCC(O)C(C)(C)C5CCC43C)C2C1 (stereo not drawn),inactive
8,COc1ccccc1CNC(=O)C[C@@H]1CC[C@H]2[C@@H](COC[C@H](O)CN2C(=O)Nc2ccc(F)cc2)O1,inactive
9,C[C@@H]1CCCCO[C@@H](CN(C)C(=O)Nc2ccccc2)[C@@H](C)CN([C@H](C)CO)C(=O)c2cc(NC(=O)Cc3ccccc3)ccc2O1,inactive
10,CC(C)NC(=O)N(C)C[C@@H]1OCCCC[C@@H](C)Oc2ccc(NS(C)(=O)=O)cc2C(=O)N([C@@H](C)CO)C[C@H]1C,inactive
11,C[C@@H]1CN([C@H](C)CO)C(=O)c2cc(-c3ccncc3)cnc2O[C@H]1CN(C)S(=O)(=O)c1ccccc1,inactive
12,O=C(CCCCCC(=O)Nc1ccccc1O)N/N=C/C[P+](c1ccccc1)(c1ccccc1)c1ccccc1,inactive
13,C[C@H]1CN([C@@H](C)CO)S(=O)(=O)c2ccc(C#CC3(O)CCCC3)cc2O[C@H]1CN(C)C(=O)Cc1ccccc1,inactive
14,O=C(C[C@H]1CC[C@H]2[C@@H](COC[C@@H](O)CN2C(=O)Nc2ccc(Cl)c(Cl)c2)O1)NCc1ccc(Cl)c(Cl)c1,inactive
15,CC(C)c1onc(-c2c(Cl)cccc2Cl)c1COc1ccc(C=Cc2cccc(C(=O)O)c2)c(Cl)c1,inactive
16,CCNC(=O)[C@@H]1[C@@H](CO)[C@@H]2Cn3c(ccc(-c4ccc(OC)cc4)c3=O)[C@H]1N2S(C)(=O)=O,inactive
17,C[C@H]1CN([C@@H](C)CO)C(=O)c2cccc(NC(=O)Nc3ccc4c(c3)OCO4)c2O[C@H]1CN(C)C(=O)Nc1cccc2ccccc12,inactive
18,C=C(NC(=O)C(=C)NC(=O)c1csc(C2=N[C@@H]3c4csc(n4)[C@@H]4NC(=O)c5csc(n5)[C@H](C(C)(O)[C@@H](C)O)NC(=O)[C@H]5CSC(=N5)/C(=C/C)NC(=O)[C@H]([C@@H](C)O)NC(=O)c5csc(n5)[C@]3(CC2)NC(=O)[C@@H](C)NC(=O)C(=C)NC(=O)[C@@H](C)NC(=O)[C@@H]([C@H](C)CC)N[C@H]2C=Cc3c([C@@H](C)O)cc(nc3[C@@H]2O)C(=O)O[C@H]4C)n1)C(N)=O (stereo partly drawn),inactive
19,CCCNC(=O)c1cc2c(c(-c3cccc(-c4cccc(F)c4)c3)n1)[C@H](CCO)N([S@@](=O)C(C)(C)C)C2,active
20,CON=C(C(=O)N[C@@H]1C(=O)N2C(C(=O)OCOC(=O)C(C)(C)C)=C(C=Cc3scnc3C)CS[C@H]12)c1csc(N)n1,active
21,Cc1coc2c1C(=O)C(=O)c1c-2ccc2c1CCCC2(C)C,inactive
22,Cc1ccc(C(=O)Oc2ccc(/C=N/c3cccs3)cc2)cc1,inactive
23,COc1ccc(S(=O)(=O)N(C)C[C@@H]2OCCCC[C@@H](C)Oc3ccc(NC(=O)NC4CCCCC4)cc3C(=O)N([C@H](C)CO)C[C@H]2C)cc1,inactive

row,SMILES,growth inhibition call
1,C[C@@H]1CN([C@@H](C)CO)C(=O)c2cccc(NC(=O)C3CC3)c2O[C@H]1CN(C)Cc1ccc(C(=O)O)cc1,inactive
2,COc1ccc(NC(=O)N(C)C[C@H]2Oc3ncc(C#C[C@@H](C)O)cc3C(=O)N([C@@H](C)CO)C[C@H]2C)cc1,inactive
3,Oc1cc(C2CCCCC2)cc(C2CCCCC2)c1,active
4,CN1C(=O)[C@@]2(c3cc(Cl)ccc31)[C@H](C(=O)O)[C@H]1C(=O)O[C@H](c3ccccc3)[C@H](c3ccccc3)N1[C@@H]2c1ccc(F)cc1,active
5,CNC[C@H]1OCCCC[C@@H](C)Oc2ccc(NC(=O)Nc3ccc(C(F)(F)F)cc3)cc2C(=O)N([C@H](C)CO)C[C@@H]1C,inactive
6,C[C@H](CO)N1C[C@H](C)[C@H](CN(C)S(=O)(=O)c2ccc3ccccc3c2)OCc2cnnn2CCCC1=O,inactive
7,C[N+](C)(CCOc1ccccc1)Cc1ccccc1.O=C(O)c1cc2ccccc2c(Br)c1O,inactive
8,CCOC(=O)OC(C)OC(=O)C1N2C(=O)C(NC(=O)C(N)c3ccccc3)C2SC1(C)C.Cl (stereo not drawn),active
9,CC(=O)N1[C@@H]2c3ccc(-c4ccccc4)c(=O)n3C[C@H]1[C@H](CO)[C@H]2C(=O)N1CCN(C)CC1,inactive
10,COc1ccccc1CNC(=O)C[C@@H]1CC[C@@H]2[C@H](COC[C@H](O)CN2C(=O)Nc2ccc(Cl)cc2)O1,inactive
11,O=C1OC(c2cc(I)c(O)c(I)c2)(c2cc(I)c(O)c(I)c2)c2ccccc21,inactive
12,C[C@H]1CN([C@@H](C)CO)C(=O)c2cccc(NC(=O)NC3CCCCC3)c2O[C@H]1CN(C)C(=O)Nc1ccc(C(F)(F)F)cc1,inactive
13,C[C@@H]1CN([C@H](C)CO)S(=O)(=O)c2ccc(C#CCN(C)C)cc2O[C@H]1CN(C)Cc1ccc2c(c1)OCO2,inactive
14,COc1ccc(S(=O)(=O)N(C)C[C@@H]2OCc3cn(nn3)CCCC(=O)N([C@H](C)CO)C[C@H]2C)cc1,inactive
15,NCCNC(=O)c1nc(-c2ccc(Br)o2)no1,inactive
16,C[C@@H]1CN([C@H](C)CO)C(=O)c2cccc(NS(=O)(=O)c3cn(C)cn3)c2O[C@H]1CN(C)C(=O)NC1CCCCC1,inactive
17,COc1ccccc1CNC(=O)C[C@H]1C[C@H]2c3cc(NC(=O)NC4CCCC4)ccc3O[C@H]2[C@H](CO)O1,inactive
18,CON=C(C(=O)NC1C(=O)N2C(C(=O)O)=C(CSC(=O)c3ccco3)CSC12)c1csc(N)n1.Cl (stereo not drawn),active
19,O=C(CN1CCOCC1)N/N=C/c1ccc([N+](=O)[O-])o1,active
20,Cc1cccnc1[C@@H](NC(=O)C1CCN(CCOc2ccc(Cl)cc2Cl)CC1)c1ccc(F)cc1,active
21,COc1cccnc1N,inactive
22,COc1ccc(S(=O)(=O)N(C)C[C@@H]2Oc3c(NC(=O)C4CCOCC4)cccc3C(=O)N([C@H](C)CO)C[C@H]2C)cc1,inactive
23,O=C(CCc1cn(CC(=O)N2CCC3(CC2)C(=O)NCN3c2ccccc2)nn1)NO,active

row,SMILES,growth inhibition call
1,C[C@@H]1CN([C@H](C)CO)C(=O)c2cc(NC(=O)Nc3ccccc3)ccc2O[C@@H](C)CCCCO[C@@H]1CN(C)Cc1ccccc1,inactive
2,COc1ccc(S(=O)(=O)Nc2ccc3c(c2)C(=O)N([C@@H](C)CO)C[C@H](C)[C@H](CN(C)C(=O)Nc2ccccc2)OCCCC[C@H](C)O3)cc1,inactive
3,CCCNC(=O)N1C[C@]2(CCN(CC2)S(=O)(=O)c2ccccc2)c2c(n(c3cc(ccc23)OC)C)[C@@H]1CO,inactive
4,O=C1O[C@@H](c2ccccc2)[C@@H](c2ccccc2)N2[C@@H](c3ccc(O)cc3)[C@]3(C(=O)Nc4ccc(C#CC5=CCCCC5)cc43)[C@@H](C(=O)N3CCCCCCC3)[C@H]12,inactive
5,CN(C)[C@@H]1C(=O)[C@@H](C(N)=O)C(=O)[C@@]2(O)C(=O)[C@H]3C(=O)c4c(O)cccc4C[C@H]3C[C@@H]12,inactive
6,CC1=C(C(=O)O)N2C(=O)C(NC(=O)C(N)c3ccc(O)cc3)C2SC1 (stereo not drawn),inactive
7,C[C@H](CO)N1C[C@H](C)[C@@H](CN(C)Cc2ccc3c(c2)OCO3)Oc2ccc(NC(=O)Nc3ccc(C(F)(F)F)cc3)cc2C1=O,inactive
8,C[C@H](CO)N1C[C@H](C)[C@H](CN(C)Cc2cccc(F)c2)Oc2cc(C#CC3CC3)ccc2S1(=O)=O,inactive
9,C[C@H]1CCCCO[C@@H](CN(C)C(=O)Nc2ccc(C(F)(F)F)cc2)[C@@H](C)CN([C@@H](C)CO)C(=O)c2cc(NC(=O)NC3CCCCC3)ccc2O1,inactive
10,C[C@@H]1CCCCO[C@@H](CN(C)C(=O)C2CCCCC2)[C@@H](C)CN([C@H](C)CO)C(=O)c2cc(NC(=O)C3CCCCC3)ccc2O1,inactive
11,C[C@@H]1[C@@H](c2ccccc2)OC(=O)[C@@H]2[C@H]3C(=O)N([C@@H](C)CO)[C@@H]4C(=O)N(Cc5ccccc5)CC=C[C@]34O[C@@H]2/C=C/CCC(=O)N1C,inactive
12,COc1ccc(C)cc1S(=O)(=O)NCCO,inactive
13,CCC1OC(=O)CC(O)C(C)C(OC2OC(C)C(OC3CC(C)(O)C(O)C(C)O3)C(N(C)C)C2O)C(CC=O)CC(C)C(=O)C=CC(C)=CC1COC1OC(C)C(O)C(OC)C1OC.O=C(O)C(O)C(O)C(=O)O (stereo not drawn),active
14,COc1cc(C)c(C=CC=CC=CC=CC(=O)O)c(C)c1C,inactive
15,CC[C@@H](C)NCCCCOc1ccc(Cl)cc1C(C)(C)C,active
16,CC1=C(C(=O)O)N2C(=O)[C@@H](NC(=O)[C@H](N)c3ccc(O)cc3)[C@H]2SC1,active
17,C[C@@H]1CN([C@H](C)CO)C(=O)c2c(c3ccccc3n2C)-c2ccccc2CO[C@H]1CN(C)S(C)(=O)=O,inactive
18,C[C@H]1CN([C@@H](C)CO)C(=O)c2cccc(NC(=O)Nc3ccc(C(F)(F)F)cc3)c2O[C@H]1CN(C)C(=O)NC1CCCCC1,active
19,CCCC#Cc1cnc2c(c1)C(=O)N([C@@H](C)CO)C[C@H](C)[C@@H](CN(C)S(=O)(=O)c1cn(C)cn1)O2,inactive
20,O=c1[nH]c2ccsc2c(=O)n1CCO,inactive
21,O=C(C[C@@H]1CC[C@@H]2[C@H](COC[C@@H](O)CN2C(=O)Nc2ccc(C(F)(F)F)cc2)O1)NCCc1ccncc1,active
22,C[C@@H]1CN([C@@H](C)CO)C(=O)c2cccc(NC(=O)Nc3ccc4c(c3)OCO4)c2O[C@@H]1CN(C)S(C)(=O)=O,inactive
